Results reported in PubChem BioAssay (NCATS).
Where “and” joins values, the source holds several entries; their conditions need not be identical. Equal entries are not always repeated. Inconclusive results are not listed. Entries that show only a call come without a potency. Calls of active or inactive are those of the source. Unless noted, the call rests on the fitted dose curve.

What was measured:
[1] = target: Bile acid receptor (Homo sapiens) (UniProt Q96RI1); assay: qHTS assay for small molecule antagonists of farnesoid X receptor signaling (AID 588526)
Chain of Bile acid receptor (Homo sapiens) (Q96RI1 whole entry, looked up): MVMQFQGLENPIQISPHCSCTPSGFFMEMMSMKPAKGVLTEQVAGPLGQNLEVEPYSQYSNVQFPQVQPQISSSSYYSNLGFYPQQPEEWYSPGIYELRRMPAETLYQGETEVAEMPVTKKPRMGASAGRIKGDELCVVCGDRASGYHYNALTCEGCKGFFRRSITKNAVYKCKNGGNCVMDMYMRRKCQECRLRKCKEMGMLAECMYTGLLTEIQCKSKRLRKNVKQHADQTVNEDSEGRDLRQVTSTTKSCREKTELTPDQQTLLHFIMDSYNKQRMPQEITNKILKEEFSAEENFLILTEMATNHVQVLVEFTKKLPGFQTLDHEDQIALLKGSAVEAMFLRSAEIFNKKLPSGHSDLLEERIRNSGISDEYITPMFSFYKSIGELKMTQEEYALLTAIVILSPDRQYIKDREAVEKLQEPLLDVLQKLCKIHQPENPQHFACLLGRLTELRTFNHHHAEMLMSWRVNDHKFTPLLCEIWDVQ
Method in brief: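 Antagonist mode: titrated compounds tested against chenodeoxycholic acid stimulation (normalized to 50 uM CDCA and DMSO) in GeneBLAzer HEK293T cells for 16 h. Beta-lactamase read by CCF4 fluorescence; IC50 from Hill fits.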

[2] = target: Vitamin D3 receptor (Homo sapiens) (UniProt P11473); assay: qHTS assay for small molecule antagonists of vitamin D receptor signaling (AID 588541);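 further: receptor activated by calcitriol during compound treatment; series mostly up to about 77 µM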
Chain of Vitamin D3 receptor (Homo sapiens) (P11473 whole entry, looked up): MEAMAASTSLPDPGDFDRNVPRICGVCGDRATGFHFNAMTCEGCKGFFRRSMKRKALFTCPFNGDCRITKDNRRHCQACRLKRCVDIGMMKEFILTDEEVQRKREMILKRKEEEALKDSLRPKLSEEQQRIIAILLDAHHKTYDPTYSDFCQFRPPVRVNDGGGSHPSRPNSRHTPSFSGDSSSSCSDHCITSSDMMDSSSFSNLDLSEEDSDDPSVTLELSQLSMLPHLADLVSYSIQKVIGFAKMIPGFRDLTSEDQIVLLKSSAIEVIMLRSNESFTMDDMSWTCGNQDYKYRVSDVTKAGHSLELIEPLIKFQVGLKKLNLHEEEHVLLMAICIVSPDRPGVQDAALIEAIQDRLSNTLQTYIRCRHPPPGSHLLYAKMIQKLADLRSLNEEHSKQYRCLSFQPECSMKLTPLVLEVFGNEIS
Method in brief: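 VDR-UAS-bla HEK293T cells in 2% charcoal-stripped FBS were stimulated with 1-alpha,25-dihydroxyvitamin D3 (3 nM final) plus compound for 16 h at 37 C. The beta-lactamase CCF4 readout was normalized to 50 nM agonist and DMSO, and Hill fits gave IC50.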

[3] = target: Vitamin D3 receptor (Homo sapiens) (UniProt P11473); assay: qHTS assay for small molecule agonists of vitamin D receptor signaling (AID 588543)
Method in brief: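 VDR-UAS-bla HEK293T cells, 2000/well, 2% charcoal-stripped FBS; compound titration 16 h at 37 C; CCF4 beta-lactamase ratio read. Normalized to 50 nM 1-alpha,25-dihydroxyvitamin D3 (100%) and DMSO; Hill fit gives EC50, efficacy.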

[4] = target: Glucocorticoid receptor (Homo sapiens) (UniProt P04150); assay: qHTS assay for small molecule agonists of glucocorticoid receptor signaling (AID 588532; active means well fitted curve in the direction sought with a large enough effect in the signal ratio, with a control signal flat; the % refers to the signal ratio); conditions: HeLa MMTV-bla, beta-lactamase ratio, agonist, 18 h; stronger effect = higher value; percent of dexamethasone control, DMSO zero
Chain of Glucocorticoid receptor (Homo sapiens) (P04150 whole entry, looked up): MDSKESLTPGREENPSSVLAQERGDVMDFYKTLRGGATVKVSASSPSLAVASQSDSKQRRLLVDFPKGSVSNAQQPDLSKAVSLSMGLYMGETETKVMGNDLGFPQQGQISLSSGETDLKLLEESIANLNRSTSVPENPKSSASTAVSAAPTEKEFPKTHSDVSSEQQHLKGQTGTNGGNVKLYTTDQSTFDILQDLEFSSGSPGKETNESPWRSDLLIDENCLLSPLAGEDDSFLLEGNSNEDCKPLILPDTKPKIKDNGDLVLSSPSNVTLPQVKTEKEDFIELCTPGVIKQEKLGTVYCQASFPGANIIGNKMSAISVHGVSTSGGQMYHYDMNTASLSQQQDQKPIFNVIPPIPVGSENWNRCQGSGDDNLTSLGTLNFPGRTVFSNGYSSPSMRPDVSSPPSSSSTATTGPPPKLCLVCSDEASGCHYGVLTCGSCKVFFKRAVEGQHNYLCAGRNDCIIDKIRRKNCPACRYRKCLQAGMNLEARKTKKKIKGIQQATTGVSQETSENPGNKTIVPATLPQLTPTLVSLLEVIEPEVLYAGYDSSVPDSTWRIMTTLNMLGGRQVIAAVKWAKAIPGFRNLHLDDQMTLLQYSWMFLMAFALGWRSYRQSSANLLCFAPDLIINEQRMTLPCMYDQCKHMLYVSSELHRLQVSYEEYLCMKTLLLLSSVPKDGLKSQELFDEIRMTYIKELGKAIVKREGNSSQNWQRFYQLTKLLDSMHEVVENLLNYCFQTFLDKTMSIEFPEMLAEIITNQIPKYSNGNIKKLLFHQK
Method in brief: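 Cells were plated and rested 3-5 h at 37 C, compounds were added in titration and incubated 18 h, then CCF4 substrate was loaded for 2 h at RT before reading blue/green fluorescence. EC50 came from Hill-equation fitting.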

[5] = target: Glucocorticoid receptor (Homo sapiens) (UniProt P04150); assay: qHTS assay for small molecule antagonists of glucocorticoid receptor signaling (AID 588533; active means well fitted inhibition curve with a large enough effect in the signal ratio, with a control signal flat, not every such curve was filed as active; the % refers to the signal ratio)
Method in brief: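 Antagonist-mode qHTS: compound titrations added to GRE-bla HeLa cells, then dexamethasone 2 nM final; 18 h, 37 C. CCF4 FRET fluorescence normalized to dexamethasone and DMSO; IC50 from Hill fit.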

[6] = qHTS assay for small molecule antagonists of peroxisome proliferator-activated receptor delta signaling (AID 588535; active means well fitted inhibition curve with a large enough effect in the signal ratio, with a control signal flat, not every such curve was filed as active; the % refers to the signal ratio;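 on max response: cells co-treated with a PPAR-delta agonist as stimulator during compound exposure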); conditions: HEK293T PPARd-UAS-bla, beta-lactamase FRET ratio, 18 h; 460 nm channel
Method in brief: (§1)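 Cells were seeded at 4000 per well in assay medium containing 2% charcoal/dextran FBS and held 5 hrs at 37 C. Compounds were then added for 18 hrs. CCF4 substrate was applied for 2 hrs at room temperature before fluorescence reading.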

[7] = target: Peroxisome proliferator-activated receptor delta (Homo sapiens) (UniProt Q03181); assay: as above
Chain of Peroxisome proliferator-activated receptor delta (Homo sapiens) (Q03181 whole entry, looked up): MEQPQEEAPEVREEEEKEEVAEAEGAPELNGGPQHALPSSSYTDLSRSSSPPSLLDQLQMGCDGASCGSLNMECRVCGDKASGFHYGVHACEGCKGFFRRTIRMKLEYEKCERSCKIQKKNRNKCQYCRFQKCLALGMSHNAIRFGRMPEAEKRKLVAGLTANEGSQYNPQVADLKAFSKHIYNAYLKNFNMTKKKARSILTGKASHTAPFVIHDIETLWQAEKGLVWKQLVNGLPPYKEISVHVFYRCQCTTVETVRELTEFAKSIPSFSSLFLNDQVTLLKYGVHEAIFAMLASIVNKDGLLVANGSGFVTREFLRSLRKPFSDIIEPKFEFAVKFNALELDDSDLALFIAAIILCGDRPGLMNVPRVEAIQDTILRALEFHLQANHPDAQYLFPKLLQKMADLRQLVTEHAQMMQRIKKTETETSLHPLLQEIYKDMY
Method in brief: as §1

[8] = target: Peroxisome proliferator-activated receptor gamma (Homo sapiens) (UniProt P37231); assay: qHTS assay for small molecule agonists of peroxisome proliferator-activated receptor gamma signaling (AID 588536; active means well fitted curve in the direction sought with a large enough effect in the signal ratio, with a control signal flat, not every such curve was filed as active; the % refers to the signal ratio)
Chain of Peroxisome proliferator-activated receptor gamma (Homo sapiens) (P37231 whole entry, looked up): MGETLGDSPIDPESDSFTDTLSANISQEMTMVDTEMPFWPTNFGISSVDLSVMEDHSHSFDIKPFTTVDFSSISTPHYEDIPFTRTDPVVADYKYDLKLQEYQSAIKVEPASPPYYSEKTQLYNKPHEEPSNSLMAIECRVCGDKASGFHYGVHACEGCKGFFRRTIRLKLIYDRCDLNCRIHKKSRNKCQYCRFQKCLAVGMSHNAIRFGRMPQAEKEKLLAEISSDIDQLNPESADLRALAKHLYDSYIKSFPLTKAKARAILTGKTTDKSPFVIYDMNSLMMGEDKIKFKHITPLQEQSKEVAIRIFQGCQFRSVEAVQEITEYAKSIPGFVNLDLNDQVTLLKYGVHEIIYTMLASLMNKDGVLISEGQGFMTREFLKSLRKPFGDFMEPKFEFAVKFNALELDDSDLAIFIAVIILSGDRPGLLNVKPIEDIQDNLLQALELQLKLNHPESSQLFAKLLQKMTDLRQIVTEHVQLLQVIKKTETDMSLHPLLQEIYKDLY
Method in brief: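 HEK293 UAS-bla reporter line, 1% charcoal/dextran FBS; titration, 16 h, 37 C; CCF4 loading 2 h RT; fluorescence 460/530 nm. Normalized to rosiglitazone 2 uM = 100%, DMSO = 0%.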

[9] = target: Peroxisome proliferator-activated receptor gamma (Homo sapiens) (UniProt P37231); assay: qHTS assay for small molecule antagonists of peroxisome proliferator-activated receptor gamma signaling (AID 588537; active means well fitted inhibition curve with a large enough effect in the signal ratio, with a control signal flat, not every such curve was filed as active; the % refers to the signal ratio;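 further: reporter cells co-stimulated with 50 nM rosiglitazone agonist during compound treatment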)
Method in brief: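 Step one: plate 3000 HEK293 UAS-bla cells per well in medium with 1% stripped serum and hold 6-6.5 h at 37 C. Step two: add compound and 50 nM agonist for 16 h. Step three: CCF4 loading, fluorescence read.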

CCNc1cc(O)ccc1C
outcome [1]: inactive | outcome [2]: inactive | outcome [3]: inactive

O=C(O)c1ccccc1C(=O)O
activation [4]: -4.91% (inactive) | outcome [5]: inactive | max response [6]: 14.7% | Potency [7]: inactive

O=C(O)c1c(Cl)cccc1Cl
outcome [1]: inactive | outcome [8]: inactive

Cc1ccccc1Br
outcome [1]: inactive | outcome [8]: inactive | outcome [2]: inactive | outcome [3]: inactive

CCC(O)C(C)(C)C (stereo not drawn)
outcome [1]: inactive | max response [6]: 11.2% | Potency [7]: inactive | outcome [8]: inactive | outcome [9]: inactive

C=C(C)C(=O)OCC(C)C
outcome [1]: inactive | max response [6]: -19.3% | Potency [7]: inactive | outcome [8]: inactive | outcome [2]: inactive | outcome [3]: inactive

Cc1nc2ccc(Cl)cc2[nH]1
outcome [1]: inactive | outcome [8]: inactive | outcome [9]: inactive | outcome [2]: inactive | outcome [3]: inactive

C(=C/c1ccccc1)/c1ccccc1
outcome [1]: inactive | max response [6]: 11.7% | Potency [7]: inactive | outcome [8]: inactive | outcome [9]: inactive | outcome [2]: inactive | outcome [3]: inactive

CCOC(C)(C)C
outcome [1]: inactive | max response [6]: -1.23% | Potency [7]: inactive | outcome [8]: inactive | outcome [2]: inactive | outcome [3]: inactive

COc1ccc(N)c(C)c1
outcome [1]: inactive | max response [6]: -12.2% | Potency [7]: inactive | outcome [2]: inactive | outcome [3]: inactive

BrC/C=C/CBr
outcome [1]: inactive | max response [6]: 20.5% | Potency [7]: inactive | outcome [8]: inactive

C=CCOC(=O)CCCCCCCC
outcome [1]: inactive | outcome [8]: inactive | outcome [9]: inactive | outcome [2]: inactive | outcome [3]: inactive

Cc1cc(C2(c3cc(C)c(O)cc3C)OS(=O)(=O)c3ccccc32)c(C)cc1O
activation [4]: 3.46% (inactive)

NC=O
outcome [1]: inactive | outcome [8]: inactive | outcome [2]: inactive | outcome [3]: inactive

CCCCN(CCO)CCCC
outcome [1]: inactive | max response [6]: 4.41% | Potency [7]: inactive | outcome [8]: inactive | outcome [2]: inactive

O=C(O)CNC(=O)c1ccc([N+](=O)[O-])cc1
outcome [1]: inactive | max response [6]: 53.5% | Potency [7]: inactive | outcome [8]: inactive | outcome [2]: inactive | outcome [3]: inactive

O=C(O)c1ccc(Cl)c(Cl)c1
outcome [1]: inactive | max response [6]: 20.7% | Potency [7]: inactive | outcome [8]: inactive | outcome [9]: inactive | outcome [2]: inactive

Cc1ccc(C(=O)O)cc1
outcome [1]: inactive | outcome [8]: inactive

Oc1c(Cl)ccc(Cl)c1Cl
outcome [1]: inactive | outcome [2]: inactive | outcome [3]: inactive

CC(=O)c1ccccn1
outcome [1]: inactive | max response [6]: -20.6% | Potency [7]: inactive | outcome [8]: inactive | outcome [2]: inactive | outcome [3]: inactive

O=P(O)(OCc1ccccc1)OCc1ccccc1
outcome [1]: inactive | outcome [8]: inactive | outcome [2]: inactive | outcome [3]: inactive

CC(C)Cc1nccs1
outcome [1]: inactive | outcome [8]: inactive | outcome [2]: inactive | outcome [3]: inactive

COc1ccccc1[N+](=O)[O-]
outcome [1]: inactive | outcome [2]: inactive | outcome [3]: inactive

Cc1ccccc1C#N
outcome [1]: inactive | max response [6]: -5.92% | Potency [7]: inactive | outcome [2]: inactive | outcome [3]: inactive

O=Cc1ccc(CO)o1
outcome [1]: inactive | outcome [8]: inactive | outcome [2]: inactive | outcome [3]: inactive

O=C1C=CCCC1
outcome [1]: inactive | max response [6]: -11% | Potency [7]: inactive | outcome [8]: inactive

c1ccc2[nH]cnc2c1
outcome [1]: inactive | outcome [8]: inactive | outcome [2]: inactive | outcome [3]: inactive

Clc1ccccn1
outcome [1]: inactive | max response [6]: 26.1% | Potency [7]: inactive | outcome [2]: inactive | outcome [3]: inactive

O=C1OC(=O)c2c(Cl)c(Cl)c(Cl)c(Cl)c21
outcome [1]: inactive | max response [6]: -11.3% | Potency [7]: inactive | outcome [8]: inactive

CCNc1ccccc1
outcome [1]: inactive | max response [6]: 13.4% | Potency [7]: inactive | outcome [8]: inactive | outcome [9]: inactive | outcome [2]: inactive | outcome [3]: inactive

O=C(O)c1ccccc1Cl
outcome [1]: inactive | max response [6]: -1.82% | Potency [7]: inactive | outcome [8]: inactive | outcome [2]: inactive | outcome [3]: inactive

OCCO
outcome [1]: inactive | outcome [8]: inactive | outcome [2]: inactive | outcome [3]: inactive

C=CCCCCCCC=C
outcome [1]: inactive | max response [6]: -11.7% | Potency [7]: inactive | outcome [8]: inactive | outcome [9]: inactive | outcome [2]: inactive | outcome [3]: inactive

Nc1cccc(N)c1
outcome [1]: inactive | outcome [2]: inactive | outcome [3]: inactive

CCC(C)(C)C(=O)O
outcome [1]: inactive | max response [6]: -22.2% | Potency [7]: inactive | outcome [2]: inactive | outcome [3]: inactive

Nc1cccc(C(F)(F)F)c1
outcome [1]: inactive | max response [6]: 14.1% and 46.7% | Potency [7]: inactive | outcome [8]: inactive

C[C@@H]1CC2(OC[C@]3(C)O[C@H]23)O[C@H]2C[C@@]3(C)[C@@H]4CC[C@H]5C(C)(C)C(O[C@@H]6OC[C@@H](O)[C@H](O)[C@H]6O)CC[C@@]56C[C@@]46CC[C@]3(C)[C@@H]12 (stereo partly drawn)
activation [4]: -8.99% (inactive)
